# In all, about 5,500 compounds went through this assay and about 2,000 (36%) were called active. Not shown: some 18% with an inconclusive outcome. The list shows a part of the results. Values without a mark were called inactive. Cut-off read from the data, not from the text of the source: active = normalized growth mostly below about 0.91 (no sharp cut-off); inconclusive = no clear call, values can overlap the other calls; inactive = mostly above about 0.92.
# Test: chemical genetic growth profiling, strain panel (AID 1159580);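 note: tested at 20 µM; growth read once vehicle control cultures reached saturation at 30 °C; 1 = growth at the plate median or of vehicle wells; lower values mean less growth of the strain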
# Conditions: S. cerevisiae deletion strains, growth OD
# [1] = locus YDL101C, strain DUN1, stronger effect = lower value
# [2] = locus YHR030C, strain SLT2, stronger effect = lower value
# [3] = locus YAL013W, strain DEP1, stronger effect = lower value
# [4] = locus YDR150W, strain NUM1, stronger effect = lower value
# [5] = locus YEL061C, strain CIN8, stronger effect = lower value
# [6] = locus YGR078C, strain PAC10, stronger effect = lower value
# [7] = locus YHR087W, strain rtc3, stronger effect = lower value
# [8] = locus YJR043C, strain POL32, stronger effect = lower value
# [9] = locus YJR075W, strain HOC1, stronger effect = lower value
# [10] = locus YLR039C, strain RIC1, stronger effect = lower value
# [11] = locus YLR058C, strain SHM2 (second series), stronger effect = lower value
# [12] = locus YLR085C, strain ARP6, stronger effect = lower value
# [13] = locus YLR262C, strain YPT6, stronger effect = lower value
# [14] = locus YML094W, strain GIM5, stronger effect = lower value
# [15] = locus YMR219W, strain ESC1, stronger effect = lower value
# [16] = locus YMR263W, strain SAP30, stronger effect = lower value
# [17] = locus YMR307W, strain GAS1, stronger effect = lower value
# [18] = locus YNL153C, strain GIM3, stronger effect = lower value
# [19] = locus YNL298W, strain CLA4 (second series), stronger effect = lower value
# [20] = locus YNL322C, strain KRE1, stronger effect = lower value
# [21] = locus YNR030W, strain Alg12, stronger effect = lower value
# [22] = locus YPL055C, strain LGE1, stronger effect = lower value
# [23] = locus YPL241C, strain CIN2, stronger effect = lower value
# [24] = locus YPR135W, strain CTF4, stronger effect = lower value
compound,measurement,setting,value
OC(COCc1ccccc1)Cn1c2ccccc2c2ccccc21 (stereo unspecified),normalized growth,"locus YAR019C, strain CDC15, stronger effect = lower value",0.951
same,normalized growth,"locus YBL105C, strain PKC1, stronger effect = lower value",0.95
same,normalized growth,"locus YBR135W, strain CKS1, stronger effect = lower value",0.951
same,normalized growth,"locus YBR136W, strain MEC1, stronger effect = lower value",0.952
same,normalized growth,"locus YBR160W, strain CDC28, stronger effect = lower value",0.955
same,normalized growth,"locus YDL017W, strain CDC7, stronger effect = lower value",0.953
same,normalized growth,"locus YDL028C, strain MPS1, stronger effect = lower value",0.951
same,normalized growth,[1],0.98
same,normalized growth,"locus YDL108W, strain KIN28, stronger effect = lower value",0.952
same,normalized growth,"locus YDL132W, strain cdc53, stronger effect = lower value",0.952
same,normalized growth,"locus YDL214C, strain PRR2, stronger effect = lower value",0.903
same,normalized growth,"locus YDR052C, strain DBF4, stronger effect = lower value",0.965
same,normalized growth,"locus YDR054C, strain cdc34, stronger effect = lower value",0.939
same,normalized growth,"locus YDR226W, strain ADK1, stronger effect = lower value",0.965
same,normalized growth,"locus YDR477W, strain SNF1, stronger effect = lower value",0.888
same,normalized growth,"locus YER123W, strain YCK3, stronger effect = lower value",0.888
same,normalized growth,"locus YER133W, strain GLC7, stronger effect = lower value",0.876
same,normalized growth,"locus YFL009W, strain cdc4, stronger effect = lower value",0.964
same,normalized growth,"locus YFL029C, strain CAK1, stronger effect = lower value",0.947
same,normalized growth,"locus YFR003C, strain YPI1, stronger effect = lower value",0.947
same,normalized growth,"locus YFR019W, strain FAB1, stronger effect = lower value",0.954
same,normalized growth,"locus YFR028C, strain CDC14, stronger effect = lower value",0.96
same,normalized growth,"locus YGR040W, strain KSS1, stronger effect = lower value",0.888
same,normalized growth,"locus YGR052W, strain FMP48, stronger effect = lower value",0.874
same,normalized growth,"locus YGR092W, strain DBF2, stronger effect = lower value",0.838
same,normalized growth,[2],0.632 (active)
same,normalized growth,"locus YHR079C, strain IRE1, stronger effect = lower value",0.729
same,normalized growth,"locus YHR082C, strain KSP1, stronger effect = lower value",0.91
same,normalized growth,"locus YHR205W, strain SCH9, stronger effect = lower value",0.936
same,normalized growth,"locus YIL147C, strain SLN1, stronger effect = lower value",0.953
same,normalized growth,"locus YJL095W, strain BCK1, stronger effect = lower value",0.866
same,normalized growth,"locus YJL128C, strain PBS2, stronger effect = lower value",0.917
same,normalized growth,"locus YJL157C, strain FAR1, stronger effect = lower value",0.882
same,normalized growth,"locus YJR016C, strain ILV3, stronger effect = lower value",0.953
same,normalized growth,"locus YJR066W, strain TOR1 (second series), stronger effect = lower value",0.917
same,normalized growth,"locus YJR066W, strain TOR1, stronger effect = lower value",0.886
same,normalized growth,"locus YKL048C, strain ELM1, stronger effect = lower value",0.973
same,normalized growth,"locus YKL067W, strain YNK1, stronger effect = lower value",0.905
same,normalized growth,"locus YKL101W, strain HSL1, stronger effect = lower value",0.891
same,normalized growth,"locus YKL193C, strain SDS22, stronger effect = lower value",0.953
same,normalized growth,"locus YKL203C, strain TOR2, stronger effect = lower value",0.877
same,normalized growth,"locus YLR113W, strain HOG1, stronger effect = lower value",0.769 (active)
same,normalized growth,"locus YLR133W, strain CKI1, stronger effect = lower value",0.893
same,normalized growth,"locus YLR403W, strain SFP1, stronger effect = lower value",0.907
same,normalized growth,"locus YML070W, strain DAK1, stronger effect = lower value",0.876
same,normalized growth,"locus YMR001C, strain CDC5, stronger effect = lower value",0.944
same,normalized growth,"locus YMR205C, strain PFK2 (second series), stronger effect = lower value",0.939
same,normalized growth,"locus YMR277W, strain FCP1, stronger effect = lower value",0.955
same,normalized growth,"locus YNL006W, strain LST8, stronger effect = lower value",0.946
same,normalized growth,"locus YNL020C, strain ARK1, stronger effect = lower value",0.881
same,normalized growth,"locus YNL161W, strain CBK1, stronger effect = lower value",0.947
same,normalized growth,"locus YNL183C, strain NPR1, stronger effect = lower value",0.885
same,normalized growth,"locus YNL207W, strain RIO2, stronger effect = lower value",0.946
same,normalized growth,"locus YNL222W, strain SSU72, stronger effect = lower value",0.958
same,normalized growth,"locus YNL307C, strain MCK1 (second series), stronger effect = lower value",0.885
same,normalized growth,"locus YOL078W, strain AVO1, stronger effect = lower value",0.959
same,normalized growth,"locus YOL136C, strain PFK27, stronger effect = lower value",0.898
same,normalized growth,"locus YOR061W, strain CKA2, stronger effect = lower value",0.924
same,normalized growth,"locus YOR119C, strain RIO1, stronger effect = lower value",0.933
same,normalized growth,"locus YOR231W, strain MKK1, stronger effect = lower value",0.837
same,normalized growth,"locus YOR329C, strain SCD5, stronger effect = lower value",0.952
same,normalized growth,"locus YPL031C, strain PHO85, stronger effect = lower value",0.845
same,normalized growth,"locus YPL204W, strain HRR25, stronger effect = lower value",0.791
same,normalized growth,"locus YPL209C, strain IPL1, stronger effect = lower value",0.955
same,normalized growth,"locus YPL256C, strain CLN2, stronger effect = lower value",0.792 (active)
same,normalized growth,"locus YPR025C, strain CCL1, stronger effect = lower value",0.953
same,normalized growth,"locus YPR106W, strain ISR1, stronger effect = lower value",0.95
same,normalized growth,"locus YPR111W, strain DBF20, stronger effect = lower value",0.933
same,normalized growth,"strain NNK1, stronger effect = lower value",0.932
same,normalized growth,"strain TSCII, stronger effect = lower value",0.945
O=C(O)c1oc(C(=O)O)c(OCc2ccccc2)c1OCc1ccccc1,normalized growth,[3],1.01
same,normalized growth,"locus YBR229C, strain ROT2, stronger effect = lower value",1.02
same,normalized growth,"locus YCL061C, strain MRC1, stronger effect = lower value",0.984
same,normalized growth,[1],0.973
same,normalized growth,"locus YDL134C, strain PPH21, stronger effect = lower value",0.998
same,normalized growth,[4],0.973
same,normalized growth,[5],1.01
same,normalized growth,[6],0.976
same,normalized growth,[2],0.963
same,normalized growth,[7],1.03
same,normalized growth,[8],0.965
same,normalized growth,[9],0.988
same,normalized growth,[10],0.993
same,normalized growth,[11],1.02
same,normalized growth,[12],1.01
same,normalized growth,[13],0.981
same,normalized growth,[14],1.03
same,normalized growth,[15],0.997
same,normalized growth,[16],0.997
same,normalized growth,[17],1.03
same,normalized growth,[18],0.988
same,normalized growth,[19],0.986
same,normalized growth,[20],0.963
same,normalized growth,[21],0.998
same,normalized growth,[22],1.07
same,normalized growth,[23],1.01
same,normalized growth,[24],1
OCC(O)Cn1c2ccccc2c2ccccc21 (stereo unspecified),normalized growth,[3],1.01
same,normalized growth,[1],1.04
same,normalized growth,[4],1.03
same,normalized growth,[5],0.986
same,normalized growth,[6],1.02
same,normalized growth,"locus YGR229C, strain SMI1, stronger effect = lower value",0.994
same,normalized growth,[2],1.07
same,normalized growth,[7],0.953
same,normalized growth,"locus YJL187C, strain SWE1, stronger effect = lower value",1
same,normalized growth,[8],0.987
same,normalized growth,[9],1.01
same,normalized growth,[10],0.982
same,normalized growth,[11],0.988
same,normalized growth,[12],0.97
same,normalized growth,[13],0.959
same,normalized growth,[14],0.975
same,normalized growth,[15],0.986
same,normalized growth,[16],1.01
same,normalized growth,[18],1.02
same,normalized growth,[19],0.984
same,normalized growth,[20],0.999
same,normalized growth,[21],0.977
same,normalized growth,"locus YOL006C, strain TOP1, stronger effect = lower value",1
same,normalized growth,[22],0.932
same,normalized growth,[23],0.985
same,normalized growth,[24],1.02
CCCN(CC1CC1)c1nc(C)nc(Nc2c(Cl)cc(Cl)cc2Cl)c1Cl,normalized growth,[3],1.02
same,normalized growth,"locus YAL040C, strain CLN3, stronger effect = lower value",1.06
same,normalized growth,"locus YCL061C, strain MRC1 (second series), stronger effect = lower value",1
same,normalized growth,[4],1.01
same,normalized growth,"locus YDR363W, strain ESC2, stronger effect = lower value",0.999
same,normalized growth,"locus YER002W, strain NOP16, stronger effect = lower value",1.05
same,normalized growth,[9],1.01
same,normalized growth,[16],1.01
same,normalized growth,[17],1
same,normalized growth,[18],1.06
same,normalized growth,"locus YNL197C, strain WHI3, stronger effect = lower value",1.13 [resistant] (active)
same,normalized growth,"locus YNL224C, strain SQS1, stronger effect = lower value",1.05
same,normalized growth,"locus YOR083W, strain WHI5 (second series), stronger effect = lower value",1.18 [resistant] (active)

# Source: PubChem BioAssay AID1159580 (chemical genetic matrix, 2015)
